Records with an inconclusive call do not appear. Values without a mark were called inactive. The source made the active and inactive calls. Calls follow the shape of the dose curve; as a rule, active = well fitted cell-killing curve with a large enough effect; inconclusive = small, poorly fitted or top-dose-only effect, or effect the other way; inactive = flat fitted curve, though single readings scatter.
test system: C33A; experiment: Primary qHTS to identify gynecologic anti-cancer compounds using libraries of approved drugs and bioactive compounds (AID 1345084); details: Gynecologic cancer cell panel viability, ATPlite luminescence, 48 h; series mostly up to 57.5 µM; activity change, negative = cytotoxicity: at the top concentration; also: nearly all actives have a fitted effect of over 55% in size
Outline: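 Five-point cytotoxicity, 48 h drug exposure at 37 C, 5% CO2, on cells seeded 16 h beforehand. ATP content read by ATPlite luminescence.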
% is scaled to controls: 0 for no effect and ±100 for the full control effect; potency is read from the fitted curve at half-maximal effect.

Row | SMILES | Potency | activity change, negative = cytotoxicity
1 | COc1cc(C(=O)NC2CCN(C)CC2)c(F)cc1Nc1ncc2c(n1)N(C1CCCC1)CC(F)(F)C(=O)N2C | 0.282 µM (active) | 
2 | CC1(C)CC[C@]23CO[C@@]4(CCC5[C@@]6(C)CC[C@H](O[C@@H]7OC[C@H](O[C@@H]8O[C@H](CO)[C@@H](O)[C@H](O)[C@H]8O)[C@H](O)[C@H]7O[C@@H]7O[C@H](CO)[C@@H](O[C@@H]8O[C@H](CO)[C@@H](O)[C@H](O)[C@H]8O)[C@H](O)[C@H]7O)[C@@](C)(CO)C6CC[C@@]5(C)[C@]4(C)C[C@H]2OC2OCC(O)C(O)C2O)C3C1 (some centres undefined) |  | -28.5% [at 6.55 µM]
3 | CN1c2ccccc2C(=O)N2CCC3c4ccccc4NC3C21 (centres undefined) |  | -16.9% [at 38.5 µM]
4 | Nc1ccc(/C=C/C(=O)NCc2cc3cc(-c4ccc(C(=O)N5CCC(F)(F)CC5)cc4)cc(-c4ccc(F)cc4)c3o2)cn1 | 7.08 µM (active) | 
5 | CCCCNc1ncc2c(-c3ccc(CN4CCN(C)CC4)cc3)cn(C3CCC(O)CC3)c2n1 (centres undefined) |  | -18.4%
6 | CC[C@H](C)[C@H](NC(=O)[C@H]([C@@H](C)CC)N(C)C(C)=O)C(=O)N[C@H](C(=O)N[C@@H](CC(C)C)C(=O)[C@@]1(C)CO1)[C@@H](C)O | 0.1 µM (active) | 
7 | C[C@@H]1O[C@@H](O[C@H]2[C@H](O[C@H]3[C@H](O[C@H]4CC[C@@]5(C)C(CC[C@]6(C)C5CC=C5[C@@H]7CC(C)(C)CC[C@]7(C(=O)O[C@@H]7O[C@H](CO)[C@@H](O[C@@H]8O[C@@H](C)[C@H](O)[C@@H](O)[C@H]8O)[C@H](O)[C@H]7O)CC[C@]56C)C4(C)C)OC[C@H](O)[C@@H]3O)O[C@H](CO)[C@@H](O)[C@@H]2O)[C@H](O)[C@H](O)[C@H]1O (some centres undefined) |  | -22.7% [at 6.55 µM]
8 | CCOc1cc(N2CCC(O)CC2)ccc1Nc1ncc2c(n1)N(C1CCCC1)CCC(=O)N2C |  | -4.03%
9 | Cc1ccccc1C#Cc1ccc(CCC(=O)O)cc1 |  | -41%
10 | CC(=O)NCC(=O)N1C2CCC1c1cc(Nc3ncc(C(F)(F)F)c(NC4CCC4)n3)ccc12 (centres undefined) |  | -9.96%
11 | C[C@@H]1COCCN1c1cc(C2(S(C)(=O)=O)CC2)nc(-c2cccc3[nH]ccc23)n1 | 4.47 µM (active) | 
12 | O=C(c1ccccc1)c1ccc2nc(NC(=O)c3csc(C4CCN(c5ncnc6ccsc56)CC4)n3)[nH]c2c1 | 15.8 µM (active) | 
13 | CN1CCN(c2ccc(C(=O)Nc3n[nH]c4ccc(Cc5cc(F)cc(F)c5)cc34)c(NC3CCOCC3)c2)CC1 |  | -34.7%
14 | O=C(Nc1ccc(Cl)cc1F)c1ccccc1O | 14.1 µM (active) | 
15 | COc1cc2nc(N3CCCC3)nc(NCCCCCN3CCCC3)c2cc1OC | 15.8 µM (active) | 
16 | O=C(c1cn(Cc2cncn2Cc2ccc(Br)cc2)cc1-c1cccc2ccccc12)N1CCOCC1 |  | -21.9%
17 | CC(=O)OC1C(=O)C2(C)C(O)CC3OCC3(OC(C)=O)C2C(OC(=O)c2ccccc2)C2(O)CC(OC(=O)C(O)C(NC(=O)c3ccccc3)c3ccccc3)C(C)=C1C2(C)C (centres undefined) |  | -2.08%
18 | CN1CCC(Nc2nc(Nc3ccc(Oc4ccccc4)cc3)c3c(=O)[nH]cc(Br)c3n2)CC1 |  | 6.3%
19 | O=S(=O)(NCC1CC1)c1ccc(Nc2nccc(N3CCCc4cc(O)ccc43)n2)cc1 | 31.6 µM (active) | 
